Assay results taken from PubChem BioAssay (Tox21).
Records with an inconclusive call do not appear. Active and inactive are the calls of the source. Unless noted, calls come from the whole dose curve.

Experiments:
[1] = Nuclear factor erythroid 2-related factor 2/antioxidant responsive element (Nrf2/ARE) small molecule agonists: qHTS cell viability counter screen in human keratinocytes (AID 1919968; active = well fitted curve in the direction sought with a large enough effect in the repeat runs; an effect the other way counts as inactive or inconclusive; note: nearly all actives have a fitted effect of over 55% in size)
Method in brief: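 Seed 1,500 KeratinoSens cells per well, then incubate 5 h at 37 C/5% CO2. Add compounds in DMSO and incubate 23 h. Add CellTiter-Fluor, wait 1 h and read fluorescence.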

[2] = Nuclear factor erythroid 2-related factor 2/antioxidant responsive element (Nrf2/ARE) small molecule agonists: luciferase reporter gene qHTS assay in human keratinocytes (AID 1919969); note: nearly all actives have a fitted effect of over 35% in size
[3] = biological target: Gonadotropin-releasing hormone receptor (Homo sapiens) (UniProt P30968); test: Human gonadotropin-releasing hormone receptor (GnRHR) small molecule agonists, calcium flux assay in GnRHR-HEK293 cells (AID 1920063); note: nearly all actives have a fitted effect of over 35% in size
Method in brief: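 Cells: HEK293 stably expressing human GnRHR. Steps: overnight (18 h) culture, 1 h calcium dye loading at 37 C, compound addition, kinetic fluorescence read at 480/540 nm. Each compound tested at 15 concentrations in triplicate.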

[4] = biological target: KiSS-1 receptor (Homo sapiens) (UniProt Q969F8); test: Human kisspeptin (KISS1R) small molecule agonists, calcium flux assay in KISS1R-HEK293 cells (AID 1920064; active = well fitted curve in the direction sought with a large enough effect in the repeat runs; an effect the other way counts as inactive or inconclusive)
Method in brief: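 Cells plated and incubated 18 h; dye added, 1 h at 37 C; compounds in DMSO pinned in; signal read at 480/540 nm every second for 3 min. Each compound tested at 15 concentrations in triplicate.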

[5] = p53 small molecule agonists, cell-based qHTS assay with human liver microsomes (AID 1963577);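 note: p53 response element beta-lactamase reporter cells with liver microsomes plus NADPH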
Method in brief: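 Cells carrying a p53-responsive bla reporter were rested 5 h (37 C, 5% CO2) before compound transfer. Human liver microsomes plus NADPH, 0.5 mg/mL final apiece, supplied metabolism during the 16 h 37 C exposure.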

[6] = p53 small molecule agonists, cell-based qHTS assay with human liver microsomes: qHTS cell viability counter screen (AID 1963579); note: nearly all actives have a fitted effect of over 45% in size
Method in brief: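 Seed p53RE-bla cells at 4,000 per well; incubate 5 h at 37 C; add compound, human liver microsomes and NADPH; incubate 16 h at 37 C; add CellTiter-Glo; after 30 min at room temperature, read luminescence.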

[7] = p53 small molecule agonists, cell-based qHTS assay with rat liver microsomes: qHTS cell viability counter screen (AID 1963580); note: nearly all actives have a fitted effect of over 45% in size
Method in brief: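 HCT-116 p53RE-bla, 4,000 cells/well, 5 h pre-incubation; cpd + rat liver microsomes 0.5 mg/mL + NADPH 0.5 mg/mL (final); 16 h, 37 C; CellTiter-Glo, 30 min RT; luminescence.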

[8] = p53 small molecule agonists, cell-based qHTS assay: qHTS cell viability counter screen (AID 1963581); note: nearly all actives have a fitted effect of over 45% in size
Method in brief: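 Cells: HCT-116 with p53 response element-driven beta-lactamase. Treatment: 16 h, 37 C, compounds in DMSO. Read: CellTiter-Glo luminescence after 30 min RT.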

[9] = p53 small molecule agonists, cell-based qHTS assay (AID 1963582; active = well fitted activation curve with a large enough effect in the signal ratio in the repeat runs, not every such curve was filed as active; the % refers to the signal ratio)
Method in brief: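 Quantitative HTS in p53RE-bla cells: after a 5 h settling period, compounds delivered in DMSO were left on cells for 16 h at 37 C, and reporter induction was measured as fluorescence following 2 h substrate loading.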

[10] = biological target: 5-hydroxytryptamine receptor 2A (Homo sapiens) (UniProt P28223); test: 5-hydroxytryptamine receptor 2A (HTR2A) small molecule antagonists, cell-based qHTS assay (AID 1963586); note: nearly all actives have a fitted effect of over 45% in size
Method in brief: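 Antagonist-mode intracellular calcium assay: DOI (4 nM) added after 5 min compound pre-incubation at room temperature to dye-loaded HTR2A-CHO cells. Fluorescence followed for 3 min, sampled every second.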

[11] = biological target: 5-hydroxytryptamine receptor 2A (Homo sapiens) (UniProt P28223); test: 5-hydroxytryptamine receptor 2A (HTR2A) small molecule agonists, cell-based qHTS assay (AID 1963587); note: nearly all actives have a fitted effect of over 30% in size
Method in brief: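 Kinetic calcium-flux fluorescence (2 min, 1 sec intervals) after compound addition in agonist mode. HTR2A-CHO cells were cultured 18 h, then dye-loaded 1 h at 37 C.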

[12] = biological target: Muscarinic acetylcholine receptor M1 (Homo sapiens) (UniProt P11229); test: Cholinergic receptor muscarinic 1 (CHRM1) small molecule antagonists, cell-based qHTS assay (AID 1963588); note: nearly all actives have a fitted effect of over 40% in size
Method in brief: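 CHRM1-CHO calcium-flux assay, antagonist mode. Cells were seeded 18 h, dye-loaded 1 h at 37 C and given compound for 5 min at RT, then acetylcholine was added at 50nM. FDSS fluorescence was read 3 min; 15 concentrations, three runs.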

[13] = biological target: Muscarinic acetylcholine receptor M1 (Homo sapiens) (UniProt P11229); test: Cholinergic receptor muscarinic 1 (CHRM1) small molecule agonists, cell-based qHTS assay (AID 1963589); note: nearly all actives have a fitted effect of over 35% in size
Method in brief: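 Agonist-mode qHTS in CHO cells stably carrying human muscarinic M1. Intracellular calcium is tracked by fluorescence every second after compound transfer; each compound runs at 15 concentrations in three independent runs.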

[14] = cAMP Responsive Elements (CRE) small molecule agonists, cell-based qHTS assay (AID 1963590)
Method in brief: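 Agonist mode qHTS in CRE-bla HEK 293T cells: compounds dosed from DMSO for 3 h at 37 C/5% CO2, followed by LiveBLAzer B/G FRET substrate for 2 h at room temperature.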

[15] = cAMP Responsive Elements (CRE) small molecule antagonists, cell-based qHTS assay (AID 1963591; active = well fitted inhibition curve with a large enough effect in the signal ratio in the repeat runs, not every such curve was filed as active; the % refers to the signal ratio)
Method in brief: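 Antagonist mode: test compounds are co-incubated with the adenylyl cyclase activator NKH477 (0.25 uM final) on CRE-bla HEK293T cells for 3 h at 37 °C, followed by LiveBLAzer substrate loading.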

[16] = biological target: Beta-2 adrenergic receptor (Homo sapiens) (UniProt P07550); test: Adrenergic beta2 receptor (ADRB2) small molecule antagonists, cell-based qHTS assay (AID 1963592); note: series mostly up to about 92 µM; nearly all actives have a fitted effect of over 50% in size
Method in brief: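 Cells (CHO, stable ADRB2 overexpression) incubated 18-20hr at 37C; compounds added from DMSO; agonist mix (1nM isoproterenol, 100uM IBMX, 25uM Ro-20-1724) added; 0.5hr RT; d2-cAMP and anti-cAMP-cryptate added; 1hr RT; 665/615 nm read.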

[17] = biological target: Beta-2 adrenergic receptor (Homo sapiens) (UniProt P07550); test: Adrenergic beta2 receptor (ADRB2) small molecule agonists, cell-based qHTS assay (AID 1963593);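 note: CHO cells stably overexpressing human ADRB2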
Method in brief: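 CHO cells stably over-expressing ADRB2 were plated overnight at 37C, then dosed with compounds plus a stimulation mix containing 100uM IBMX and 25uM Ro-20-1724 for 0.5hr at room temperature. cAMP was measured by HTRF competition, 1hr.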

[18] = biological target: D(2) dopamine receptor (Homo sapiens) (UniProt P14416); test: Dopamine D2 receptor (DRD2) small molecule agonists, cell-based qHTS assay (AID 1963594); note: nearly all actives have a fitted effect of over 35% in size
Method in brief: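 cAMP accumulation in DRD2-HEK293 cells measured by HTRF after 1 h detection; compounds added 10 min before NKH477 (200nM […]) forskolin-analogue stimulation, 30 min at room temperature, with Ro20-1724 present at 0.1 mM final.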

[19] = biological target: D(2) dopamine receptor (Homo sapiens) (UniProt P14416); test: Dopamine D2 receptor (DRD2) small molecule antagonists, cell-based qHTS assay (AID 1963595; active = well fitted inhibition curve with a large enough effect in the signal ratio in the repeat runs, with a control signal flat; the % refers to the signal ratio)
Method in brief: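 Cells were plated and grown for 24 h at 37 °C. Ro20-1724 (0.1 mM final) went in first, then compound for 10 min. NKH477 (200 nM) with quinpirole (12 nM) followed for 30 min at RT, then HTRF detection reagents for 1 h.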

Measured: Potency

Sequence of D(2) dopamine receptor (Homo sapiens) (P14416 whole entry, looked up): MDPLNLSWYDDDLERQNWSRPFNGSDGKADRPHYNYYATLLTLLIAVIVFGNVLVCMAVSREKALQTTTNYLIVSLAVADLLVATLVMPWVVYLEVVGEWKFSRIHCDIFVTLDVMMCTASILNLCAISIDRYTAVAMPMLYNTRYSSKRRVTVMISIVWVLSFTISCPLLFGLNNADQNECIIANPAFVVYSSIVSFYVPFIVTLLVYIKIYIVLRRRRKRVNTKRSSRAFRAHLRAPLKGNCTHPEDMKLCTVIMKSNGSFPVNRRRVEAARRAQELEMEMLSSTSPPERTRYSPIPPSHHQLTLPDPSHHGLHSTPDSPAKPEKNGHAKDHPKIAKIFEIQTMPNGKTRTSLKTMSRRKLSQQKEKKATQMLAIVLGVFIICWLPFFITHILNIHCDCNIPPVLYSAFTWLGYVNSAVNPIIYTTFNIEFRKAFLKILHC
Sequence of 5-hydroxytryptamine receptor 2A (Homo sapiens) (P28223 whole entry, looked up): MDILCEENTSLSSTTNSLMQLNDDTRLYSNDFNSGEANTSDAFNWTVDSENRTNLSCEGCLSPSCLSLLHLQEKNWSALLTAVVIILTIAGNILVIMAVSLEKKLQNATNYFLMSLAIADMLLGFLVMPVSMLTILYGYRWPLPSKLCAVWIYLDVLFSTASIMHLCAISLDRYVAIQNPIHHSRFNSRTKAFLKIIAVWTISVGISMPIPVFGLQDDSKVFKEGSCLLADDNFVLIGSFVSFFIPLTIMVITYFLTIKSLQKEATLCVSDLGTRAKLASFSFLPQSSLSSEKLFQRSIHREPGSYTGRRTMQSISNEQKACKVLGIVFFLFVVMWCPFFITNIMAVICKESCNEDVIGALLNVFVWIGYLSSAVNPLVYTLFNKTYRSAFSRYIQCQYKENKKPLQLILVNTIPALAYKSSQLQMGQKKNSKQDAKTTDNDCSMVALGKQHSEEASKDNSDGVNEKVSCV
Sequence of KiSS-1 receptor (Homo sapiens) (Q969F8 whole entry, looked up): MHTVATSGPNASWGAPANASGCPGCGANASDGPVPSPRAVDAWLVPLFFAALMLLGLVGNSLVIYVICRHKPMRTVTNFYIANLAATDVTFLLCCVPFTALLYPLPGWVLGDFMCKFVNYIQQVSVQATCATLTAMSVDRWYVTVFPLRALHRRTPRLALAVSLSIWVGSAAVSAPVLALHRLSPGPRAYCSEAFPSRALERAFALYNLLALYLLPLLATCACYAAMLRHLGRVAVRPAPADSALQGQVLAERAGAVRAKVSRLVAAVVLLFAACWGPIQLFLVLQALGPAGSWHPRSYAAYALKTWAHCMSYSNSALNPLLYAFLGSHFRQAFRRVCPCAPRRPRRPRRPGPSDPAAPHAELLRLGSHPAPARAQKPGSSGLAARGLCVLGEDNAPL
Sequence of Gonadotropin-releasing hormone receptor (Homo sapiens) (P30968 whole entry, looked up): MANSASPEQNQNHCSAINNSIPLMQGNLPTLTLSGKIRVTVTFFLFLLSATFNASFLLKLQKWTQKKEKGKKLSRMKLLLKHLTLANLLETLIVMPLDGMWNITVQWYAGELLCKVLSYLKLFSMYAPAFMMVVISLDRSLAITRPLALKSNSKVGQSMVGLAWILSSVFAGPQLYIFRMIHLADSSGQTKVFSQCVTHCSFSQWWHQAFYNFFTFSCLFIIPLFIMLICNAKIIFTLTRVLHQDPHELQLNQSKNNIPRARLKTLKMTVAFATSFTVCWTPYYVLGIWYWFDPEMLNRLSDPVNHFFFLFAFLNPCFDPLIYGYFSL
Sequence of Beta-2 adrenergic receptor (Homo sapiens) (P07550 whole entry, looked up): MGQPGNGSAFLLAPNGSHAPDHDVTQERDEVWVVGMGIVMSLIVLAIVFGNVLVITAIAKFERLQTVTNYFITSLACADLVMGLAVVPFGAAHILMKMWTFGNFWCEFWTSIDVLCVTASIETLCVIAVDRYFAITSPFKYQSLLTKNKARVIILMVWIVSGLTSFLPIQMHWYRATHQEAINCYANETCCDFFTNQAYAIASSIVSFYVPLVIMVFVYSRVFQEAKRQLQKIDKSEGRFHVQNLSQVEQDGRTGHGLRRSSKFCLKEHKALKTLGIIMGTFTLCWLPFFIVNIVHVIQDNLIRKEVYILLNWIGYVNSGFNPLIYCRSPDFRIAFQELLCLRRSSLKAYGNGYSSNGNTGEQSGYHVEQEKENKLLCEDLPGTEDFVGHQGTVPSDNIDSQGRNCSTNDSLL
Sequence of Muscarinic acetylcholine receptor M1 (Homo sapiens) (P11229 whole entry, looked up): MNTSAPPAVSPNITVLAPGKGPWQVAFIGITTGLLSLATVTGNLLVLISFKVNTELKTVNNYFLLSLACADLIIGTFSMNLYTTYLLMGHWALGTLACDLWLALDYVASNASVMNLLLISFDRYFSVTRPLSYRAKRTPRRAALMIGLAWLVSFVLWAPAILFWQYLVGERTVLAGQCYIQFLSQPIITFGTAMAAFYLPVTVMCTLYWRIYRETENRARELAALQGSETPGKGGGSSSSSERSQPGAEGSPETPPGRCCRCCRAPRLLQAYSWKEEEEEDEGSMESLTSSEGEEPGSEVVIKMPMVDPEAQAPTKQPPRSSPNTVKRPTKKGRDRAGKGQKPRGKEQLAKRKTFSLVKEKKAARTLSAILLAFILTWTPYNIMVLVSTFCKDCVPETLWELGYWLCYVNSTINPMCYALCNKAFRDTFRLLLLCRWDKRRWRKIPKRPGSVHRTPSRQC

C=CC(C)(O)CC/C=C(\C)CCC=C(C)C (stereo not given)
inactive: [1] | [2] | [3] | [4] | [5] | [6] | [7] | [8] | [9] | [10] | [11] | [12] | [13] | [14] | [15] | [16] | [17] | [18] | [19]

O=C(O)[C@H](O)[C@@H](O)[C@H](O[C@@H]1O[C@H](CO)[C@H](O)[C@H](O)[C@H]1O)[C@H](O)CO
inactive: [1] | [2] | [3] | [4] | [5] | [6] | [7] | [8] | [9] | [10] | [11] | [12] | [13] | [14] | [15] | [16] | [17] | [18] | [19]

COC(=O)Cc1cccc2ccccc12
inactive: [1] | [2] | [3] | [4] | [5] | [6] | [7] | [8] | [9] | [10] | [11] | [12] | [13] | [14] | [15] | [16] | [17] | [18] | [19]

C[N+](C)(C)CC[N+]1(C)Cc2c(Cl)c(Cl)c(Cl)c(Cl)c2C1
inactive: [1] | [2] | [3] | [4] | [5] | [6] | [7] | [8] | [9] | [10] | [11] | [12] | [13] | [14] | [15] | [16] | [17] | [18] | [19]

COC(=O)c1cc(Cl)c(NC(C)=O)cc1OC
inactive: [1] | [2] | [3] | [4] | [5] | [6] | [7] | [8] | [9] | [10] | [11] | [12] | [13] | [14] | [15] | [17] | [18] | [19]

Cl/C(=C\n1cncn1)c1ccc(Cl)cc1Cl
inactive: [1] | [2] | [3] | [4] | [5] | [6] | [7] | [8] | [9] | [10] | [11] | [12] | [14] | [15] | [16] | [17] | [18] | [19]

COC(=O)N[C@H](C(=O)N[C@@H](Cc1ccccc1)[C@@H](O)CN(Cc1ccc(-c2ccccn2)cc1)NC(=O)[C@@H](NC(=O)OC)C(C)(C)C)C(C)(C)C
inactive: [1] | [2] | [3] | [4] | [5] | [6] | [7] | [8] | [9] | [10] | [11] | [12] | [13] | [14] | [16] | [17] | [18] | [19]
